{"source": "PubChem BioAssay AID1508621", "about": "(National Center for Advancing Translational Sciences (NCATS), 2021)", "note": "Records with an inconclusive call do not appear. Activity calls are given as the source filed them. Calls come from the whole dose curve; as a rule, active = well fitted inhibition curve with a large enough effect; inconclusive = small, poorly fitted or top-dose-only effect; inactive = no such curve, though single readings can be large or run the other way. Potency is the fitted concentration of half-maximal effect."}
{"experiment": "Confirmatory qHTS for Identification of Small Molecule Inhibitors of Huntingtin Promoter Activity; note: nearly all actives have a fitted effect of over 65% in size;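 for activity change, negative = inhibition: 0% = vehicle control and -100% = zero luminescence signal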", "conditions": "HEK293 HTT promoter firefly luciferase reporter, 24 h; series mostly up to 57.5 µM; activity change, negative = inhibition: at the top concentration", "how_it_was_run": "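Plated reporter HEK293 cells (24 h) received library compounds at up to 57.5 uM final or 50 uM PTC124, incubated 24 h at 37C; firefly luciferase luminescence was then recorded with Dual-Glo reagent.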"}
{"smiles": "Cc1cc(NC(=O)c2cc(-c3ccc(Cl)cc3)on2)nn1Cc1ccc(Cl)cc1", "activity change, negative = inhibition": "-27% (inactive)"}
{"smiles": "CCN(CC)CCOc1ccc(C(=C(Cl)c2ccccc2)c2ccccc2)cc1", "activity change, negative = inhibition": "-9.4% (inactive)"}
{"smiles": "COc1cccc(N2CCN(C(=O)c3cccc(-n4c(C)nc5cccnc54)c3)CC2)c1", "Potency": "23.9 µM (active)"}
{"smiles": "COc1ccc(-c2ccc3ncc4c(c3c2)n(-c2ccc(N3CCNCC3)c(C(F)(F)F)c2)c(=O)n4C)cn1", "activity change, negative = inhibition": "-2.51% (inactive)"}
{"smiles": "C=Cc1ccc(Cn2c(C(=O)O)c(CNCc3ccccc3)c3ccc(C)cc32)cc1", "Potency": "21.3 µM (active)"}
{"smiles": "CCc1ccc2c(c1)-c1ccccc1S(=O)(=O)N2CC(=O)N1CCC(C)CC1", "activity change, negative = inhibition": "39.3% (inactive)"}
{"smiles": "CCS(=O)(=O)c1oc(-c2ccc(F)cc2)nc1S(=O)(=O)c1ccc(Br)cc1", "activity change, negative = inhibition": "0.217% (inactive)"}
{"smiles": "CCOC(=O)C1CCN(C(=O)Cn2c(-c3cccs3)cc3cc(Cl)ccc32)CC1", "activity change, negative = inhibition": "-21.2% (inactive)"}
{"smiles": "Cc1cc(Nc2cccc(C(F)(F)F)c2)nc2ccc(NC(=O)c3cccnc3)cc12", "Potency": "19 µM (active)"}
{"smiles": "COc1cc(OC)c(OC)cc1/C=C/c1nc2cc3ccccc3cc2c(=O)n1-c1ccc(F)c(Cl)c1", "activity change, negative = inhibition": "-22.1% (inactive)"}
{"smiles": "O=C(Nc1ccc(Cl)c(Cl)c1)N(Cc1c[nH]c2ccccc12)C1CCCCC1", "activity change, negative = inhibition": "32.3% (inactive)"}
{"smiles": "CC(C)c1ccc(NC(=O)C2CCN(c3nc(-c4ccc(C(C)C)cc4)no3)CC2)cc1", "Potency": "0.0953 µM (active)"}
{"smiles": "CC(=O)N1CCc2c(sc(NC(=O)CSc3ccccc3)c2-c2nc3ccccc3s2)C1", "Potency": "26.9 µM (active)"}
{"smiles": "CC(C)C[C@@H](C=O)NC(=O)[C@H](CC(C)C)NC(=O)[C@H](CC(C)C)NC(=O)OCc1ccccc1", "Potency": "2.13 µM (active)"}
